Consider 5 compounds from PubChem BioAssay.

Molecules are shown by their SMILES. Results filed as inconclusive are left out. Active and inactive are the calls of the source.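 How the source made its calls, unless noted: active means percent response above 42, roughly 3 SD of non-fluorescent test compounds; inactive means the rest.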

A short description of assay [1]: yeast TOR pathway RPL19A-GFP modulators, primary screen, cell-based, S. cerevisiae, multiplex flow cytometry (AID 1862; in the data active means percent of DMSO control GFP below about 86%;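 further: lower values mimic rapamycin by blocking the RPL19A rise seen in DMSO cells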). The following applies: S. cerevisiae RPL19A-GFP strain, flow cytometry fluorescence, 3 h; at 10 µM; stronger effect = lower value. In general terms: A flow cytometer gives signals particle by particle.
The nature of assay [2]: modulators of MEP2-GFP levels in yeast, primary screen, S. cerevisiae, multiplex flow cytometry (AID 1867;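 active means GFP response, as percent of the DMSO control, above the screen-wide mean plus 3 SD, about 139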;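 further: median GFP channel fluorescence of barcode-gated MEP2-GFP cells measured by flow cytometry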). As to conditions: S. cerevisiae MEP2-GFP strain, 3 h, at 10 µM, stronger effect = higher value, 100% means same as DMSO wells.
A short description of assay [3]: modulators of CIT2-GFP expression in yeast, primary screen, S. cerevisiae, GFP fusion, multiplex flow cytometry (AID 1870;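 active means percent response above a set limit, the screen-wide mean plus 3 SD, cut at about 130% in these data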;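 further: barcoded CIT2-GFP strain pooled with four other GFP strains with rapamycin as positive control; median GFP fluorescence per well over plate mean of DMSO wells so 100% = DMSO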). The following applies: 3 h, at 10 µM, stronger effect = higher value.
Assay [4] in a line: modulators of LAP4-GFP expression in yeast, primary screen, S. cerevisiae, multiplex flow cytometry (AID 1873;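 active means GFP signal, as percent of the solvent control, above the screen mean plus 3 SD, about 149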). As to conditions: 3 h, at 10 µM, stronger effect = higher value.
A short description of assay [5]: modulators of AGP1-GFP expression in yeast TOR pathway, primary screen, cell-based, multiplex flow cytometry, S. cerevisiae (AID 1887;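 active means GFP signal above the screen-wide mean plus 3 SD, that is over about 124.5% of the solvent control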;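 further: AGP1-GFP fusion strain of S. cerevisiae within a five-strain barcoded multiplex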). The following applies: 3 h, at 10 µM, stronger effect = higher value.
The nature of assay [6]: inhibitors of CD8+ T cell-vesicle binding, pilot screen, LFA-1/ICAM-1 modulator project, MLPCN validation set, flow cytometry (AID 2523;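 active means response below a set limit, under 55% cells CD8-positive and vesicle-bound, and CD8 cells' 90th-percentile brightness under 279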;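 on vesicle binding response: mean PE anti-B7-1 fluorescence of CD8+ cells relative to row control; 100% = QL9-loaded vesicles with DMSO vehicle in the same plate row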). As to conditions: 2C mouse CD8+ T cells, at 7 µM, stronger effect = lower value; double positive events: measured here: CD8+/vesicle+ event percentage.
The target of assay [7] is Integrin beta-1 (Homo sapiens) + Integrin alpha-4 (Homo sapiens) (UniProt P13612+P05556). The experiment in a line: inhibition of HUTS-21 binding to VLA-4, pilot screen, VLA-4 allosteric modulator project, U937 cells, HUTS-21 mAb, flow cytometry, validation set (AID 2674;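 active means inhibition above 50%, about 3 SD of the validation set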;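 further: antibody binding induced by the VLA-4 ligand LDV present at three times its Kd; 0% = LDV ligand with antibody and no compound and 100% = antibody without LDV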). As to conditions: HUTS-21 LIBS mAb binding, at 6.7 µM, stronger effect = higher value, binding induced by LDV ligand.
Integrin beta-1 (Homo sapiens) + Integrin alpha-4 (Homo sapiens), sequence (P05556 whole entry, looked up): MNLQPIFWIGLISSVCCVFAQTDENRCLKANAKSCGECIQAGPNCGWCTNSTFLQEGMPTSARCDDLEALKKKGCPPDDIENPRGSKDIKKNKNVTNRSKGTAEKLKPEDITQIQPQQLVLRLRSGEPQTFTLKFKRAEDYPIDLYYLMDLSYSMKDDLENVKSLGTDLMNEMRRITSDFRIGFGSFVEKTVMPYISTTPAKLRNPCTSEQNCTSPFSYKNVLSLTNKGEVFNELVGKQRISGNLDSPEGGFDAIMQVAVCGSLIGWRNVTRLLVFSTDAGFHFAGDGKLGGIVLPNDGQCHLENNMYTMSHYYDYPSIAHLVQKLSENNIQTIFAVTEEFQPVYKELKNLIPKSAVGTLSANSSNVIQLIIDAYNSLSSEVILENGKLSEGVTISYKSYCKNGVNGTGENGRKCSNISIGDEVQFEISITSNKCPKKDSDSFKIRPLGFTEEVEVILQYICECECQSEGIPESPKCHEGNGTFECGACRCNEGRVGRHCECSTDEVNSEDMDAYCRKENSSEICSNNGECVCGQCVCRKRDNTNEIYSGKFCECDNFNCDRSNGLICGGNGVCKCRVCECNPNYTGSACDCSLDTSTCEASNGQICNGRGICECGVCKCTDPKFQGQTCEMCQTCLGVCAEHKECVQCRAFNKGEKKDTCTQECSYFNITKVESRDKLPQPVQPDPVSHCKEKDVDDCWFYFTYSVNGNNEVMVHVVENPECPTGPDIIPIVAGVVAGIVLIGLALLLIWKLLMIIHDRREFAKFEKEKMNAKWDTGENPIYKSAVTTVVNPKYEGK
Integrin beta-1 (Homo sapiens) + Integrin alpha-4 (Homo sapiens), sequence (P13612 whole entry, looked up): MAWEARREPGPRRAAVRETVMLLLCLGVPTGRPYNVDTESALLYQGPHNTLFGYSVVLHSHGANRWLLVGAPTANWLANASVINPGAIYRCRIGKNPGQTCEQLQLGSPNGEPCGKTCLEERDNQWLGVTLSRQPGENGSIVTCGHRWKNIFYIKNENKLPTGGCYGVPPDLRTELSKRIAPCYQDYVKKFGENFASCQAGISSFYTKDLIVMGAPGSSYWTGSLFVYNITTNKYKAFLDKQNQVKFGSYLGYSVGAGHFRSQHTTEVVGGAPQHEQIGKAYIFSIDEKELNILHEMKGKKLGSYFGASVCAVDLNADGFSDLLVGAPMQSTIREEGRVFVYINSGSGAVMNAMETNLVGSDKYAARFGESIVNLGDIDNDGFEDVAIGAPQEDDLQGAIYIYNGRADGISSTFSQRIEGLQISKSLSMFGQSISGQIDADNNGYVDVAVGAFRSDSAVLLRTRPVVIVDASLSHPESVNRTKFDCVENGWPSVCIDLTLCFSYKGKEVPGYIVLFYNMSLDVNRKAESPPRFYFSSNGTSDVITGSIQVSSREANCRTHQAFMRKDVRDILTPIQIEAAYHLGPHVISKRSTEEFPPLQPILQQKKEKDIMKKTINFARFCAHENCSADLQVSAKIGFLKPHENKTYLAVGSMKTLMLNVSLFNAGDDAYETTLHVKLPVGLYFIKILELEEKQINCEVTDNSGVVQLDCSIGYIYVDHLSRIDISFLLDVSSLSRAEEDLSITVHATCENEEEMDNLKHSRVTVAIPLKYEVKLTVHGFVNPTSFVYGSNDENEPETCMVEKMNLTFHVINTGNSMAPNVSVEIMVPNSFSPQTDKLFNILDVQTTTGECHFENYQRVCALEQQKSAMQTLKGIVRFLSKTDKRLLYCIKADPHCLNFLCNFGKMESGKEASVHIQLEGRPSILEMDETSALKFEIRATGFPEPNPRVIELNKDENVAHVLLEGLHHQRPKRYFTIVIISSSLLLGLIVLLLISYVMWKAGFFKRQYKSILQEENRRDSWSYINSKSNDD

The nature of assay [8]: superoxide lowering in aged yeast cells, pilot screen, validation compound set (AID 2706;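 active means superoxide response below 65% of plate, a cut near 3 SD across the whole screen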;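 further: yeast exposed to compound for one week at 30 degrees C before staining; 100% = mean of all compound wells on the same plate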). The following applies: S. cerevisiae aging, superoxide DHE fluorescence; at 10 µM; stronger effect = lower value.
Assay [9] has as its target Beta-adrenergic receptor kinase 1 (Homo sapiens) (UniProt P25098). The experiment in a line: GRK2 binders displacing RNA aptamer, biochemical, validation, human GRK2, bead flow cytometry (AID 488806;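 active means aptamer binding inhibition above 30%, about 3 SD of noise from non-fluorescent compounds; inactive means inhibition at or below 30%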). The following applies: bead-bound GRK2, FAM-aptamer displacement, at 10 µM, stronger effect = higher value.
In assay [10] the target is Beta-2 adrenergic receptor (Homo sapiens) (UniProt P07550). The experiment in a line: beta2AR agonists driving receptor internalization, pilot screen, cell-based, FAP fluorogen, flow cytometry, validation set (AID 504459).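 Further: agonist-driven loss of surface beta2AR via internalization measured by FAP dye flow cytometry.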 The following applies: Am2.2-beta2AR cells, FAP surface receptor flow cytometry; at 10 µM; stronger effect = higher value.
Beta-2 adrenergic receptor (Homo sapiens), sequence (P07550 whole entry, looked up): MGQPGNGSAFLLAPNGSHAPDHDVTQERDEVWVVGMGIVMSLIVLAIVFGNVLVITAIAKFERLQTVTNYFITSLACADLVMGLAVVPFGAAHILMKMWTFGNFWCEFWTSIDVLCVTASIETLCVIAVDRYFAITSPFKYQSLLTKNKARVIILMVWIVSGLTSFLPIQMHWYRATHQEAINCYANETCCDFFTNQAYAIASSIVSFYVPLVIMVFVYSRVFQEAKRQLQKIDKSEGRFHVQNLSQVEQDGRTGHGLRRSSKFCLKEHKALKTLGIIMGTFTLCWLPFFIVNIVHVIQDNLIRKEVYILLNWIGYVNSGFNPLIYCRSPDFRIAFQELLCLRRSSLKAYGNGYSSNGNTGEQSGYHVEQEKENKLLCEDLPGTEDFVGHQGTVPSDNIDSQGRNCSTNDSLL
Assay [11] addresses AP-2 complex subunit beta (Homo sapiens) (UniProt P63010). Kind of assay: inhibitors of arrestin peptide binding to AP2, pilot screen, biochemical, validation set, GST-AP2 beads, flow cytometry (AID 504541;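 active means inhibition above 54%, about 3 SD of non-fluorescent compounds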;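 further: AP2 carries R879A mutation and is captured from E. coli lysate; bead-bound FITC arrestin peptide fluorescence measuring arrestin peptide binding to AP2; 0% = DMSO wells and 100% = excess unlabeled arrestin peptide control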). The following applies: FITC arrestin peptide, at 10 µM, stronger effect = higher value, AP2 beta2 appendage fragment, R879A mutant.
The nature of assay [12]: yeast V-ATPase proton transport modulators, S. cerevisiae, pHLuorin, HTS validation (AID 504600; in the data active means response above about 15%;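 further: plate controls were DMSO for no effect and reference compound for full effect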). As to conditions: S. cerevisiae pHLuorin cytosolic pH, at 10 µM, stronger effect = higher value.
For assay [13], the system named is anti-desmoglein-3 scFv antibody binding to human DSG3. The experiment in a line: inhibitors of anti-DSG3 scFv binding to DSG3, pilot screen, biochemical, validation compound set, bead-based, flow cytometry (AID 588368;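 active means binding below the plate cutoff, the plate median minus 3 SD, with a reading above zero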;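 further: signal is the median channel fluorescence of bead-bound GFP antibody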). As to conditions: Protein G beads, DSG3-Fc, scFv-GFP binding, at 10 µM, stronger effect = lower value.
Assay [14] in a line: inhibitors of fungal efflux pumps CDR1, CDR2, MDR1, pilot screen, validation compound set, multiplex, phenotypic (AID 588506;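 active means efflux inhibition above 0.42, the validation set average plus 4 SD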;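 further: Nile Red retained in cells so higher fluorescence means more efflux inhibition; 0 = negative control wells and 1 = enniatin B 25 µM full block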). As to conditions: S. cerevisiae pump-expressing triplex, Nile Red efflux flow cytometry; at 10 µM; stronger effect = higher value; the pumps come from Candida albicans.
Assay [15] addresses ATP-binding cassette sub-family B member 6 (Homo sapiens) (UniProt Q9NP58). The experiment in a line: ABCB6 transporter inhibitors, pilot screen, K562-ABCB6 cells, flow cytometry, validation set (AID 588550;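 active means inhibition above the screen-wide mean plus 3 SD, about 51%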;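 further: 0% = DMSO wells and 100% = benzethonium chloride 70 µM positive control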). As to conditions: K562-ABCB6 porphyrin accumulation, 1 h, at 10 µM, stronger effect = higher value.
Assay [16] is described as follows: promoters of myeloid differentiation in arrested cells, primary screen, cell-based, GFP/MAC1 double positive, flow cytometry, validation set (AID 588685;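 active means differentiation response of at least 50%, scaled between solvent and reference control, from cells with both markers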;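 further: compound exposure lasts four days before antibody staining and flow analysis; 0% = DMSO wells and 100% = 5 µM fulvestrant positive control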). As to conditions: ER-HoxA9 marrow cells, stronger effect = higher value, normalized: vehicle 0, fulvestrant 100.

AP-2 complex subunit beta (Homo sapiens), sequence (P63010 whole entry, looked up, the tested form may be a part, one chain of several): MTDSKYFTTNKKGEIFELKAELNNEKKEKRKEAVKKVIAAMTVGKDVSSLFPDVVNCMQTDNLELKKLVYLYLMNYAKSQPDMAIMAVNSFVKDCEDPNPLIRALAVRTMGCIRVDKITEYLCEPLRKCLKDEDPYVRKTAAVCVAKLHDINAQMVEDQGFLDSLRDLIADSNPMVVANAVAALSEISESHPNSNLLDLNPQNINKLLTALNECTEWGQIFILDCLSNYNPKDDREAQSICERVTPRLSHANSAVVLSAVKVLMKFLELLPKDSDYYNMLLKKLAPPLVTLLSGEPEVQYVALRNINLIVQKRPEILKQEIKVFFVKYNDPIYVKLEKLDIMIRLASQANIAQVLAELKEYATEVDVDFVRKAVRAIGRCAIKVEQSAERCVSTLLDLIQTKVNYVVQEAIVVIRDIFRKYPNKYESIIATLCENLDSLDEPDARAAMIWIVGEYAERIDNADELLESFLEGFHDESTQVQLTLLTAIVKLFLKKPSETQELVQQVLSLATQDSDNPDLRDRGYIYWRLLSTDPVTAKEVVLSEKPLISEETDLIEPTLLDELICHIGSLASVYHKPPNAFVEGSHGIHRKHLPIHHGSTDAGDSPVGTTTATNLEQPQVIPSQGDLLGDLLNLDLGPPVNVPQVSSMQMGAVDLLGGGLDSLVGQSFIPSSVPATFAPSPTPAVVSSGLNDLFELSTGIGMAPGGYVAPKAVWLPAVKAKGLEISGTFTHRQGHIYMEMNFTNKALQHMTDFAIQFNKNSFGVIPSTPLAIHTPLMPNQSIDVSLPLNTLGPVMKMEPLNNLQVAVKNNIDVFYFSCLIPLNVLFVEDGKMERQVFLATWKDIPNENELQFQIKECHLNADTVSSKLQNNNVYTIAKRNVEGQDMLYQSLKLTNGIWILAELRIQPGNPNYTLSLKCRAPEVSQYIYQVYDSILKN
ATP-binding cassette sub-family B member 6 (Homo sapiens), sequence (Q9NP58 whole entry, looked up): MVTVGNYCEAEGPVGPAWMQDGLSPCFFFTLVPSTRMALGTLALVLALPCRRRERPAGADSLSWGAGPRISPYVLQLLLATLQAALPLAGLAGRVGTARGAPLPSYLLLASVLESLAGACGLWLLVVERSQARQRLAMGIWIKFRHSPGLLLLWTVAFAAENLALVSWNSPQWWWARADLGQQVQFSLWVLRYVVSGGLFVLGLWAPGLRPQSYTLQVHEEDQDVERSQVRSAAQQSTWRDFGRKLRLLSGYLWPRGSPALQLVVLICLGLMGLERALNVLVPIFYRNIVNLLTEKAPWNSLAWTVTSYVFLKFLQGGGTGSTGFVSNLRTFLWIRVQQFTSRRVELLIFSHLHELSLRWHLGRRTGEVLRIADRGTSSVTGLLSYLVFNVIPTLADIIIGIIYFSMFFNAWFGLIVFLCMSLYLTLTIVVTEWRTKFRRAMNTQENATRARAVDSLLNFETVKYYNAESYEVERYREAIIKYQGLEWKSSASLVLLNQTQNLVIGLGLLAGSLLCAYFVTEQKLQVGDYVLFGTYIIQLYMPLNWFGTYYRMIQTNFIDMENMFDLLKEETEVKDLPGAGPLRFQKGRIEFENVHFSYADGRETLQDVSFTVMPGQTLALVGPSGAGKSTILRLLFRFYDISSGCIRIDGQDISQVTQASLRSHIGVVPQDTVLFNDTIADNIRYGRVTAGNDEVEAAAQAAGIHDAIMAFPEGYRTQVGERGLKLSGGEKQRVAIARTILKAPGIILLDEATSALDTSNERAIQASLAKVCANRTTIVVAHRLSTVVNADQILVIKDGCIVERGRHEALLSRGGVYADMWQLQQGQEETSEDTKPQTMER
Beta-adrenergic receptor kinase 1 (Homo sapiens), sequence (P25098 whole entry, looked up): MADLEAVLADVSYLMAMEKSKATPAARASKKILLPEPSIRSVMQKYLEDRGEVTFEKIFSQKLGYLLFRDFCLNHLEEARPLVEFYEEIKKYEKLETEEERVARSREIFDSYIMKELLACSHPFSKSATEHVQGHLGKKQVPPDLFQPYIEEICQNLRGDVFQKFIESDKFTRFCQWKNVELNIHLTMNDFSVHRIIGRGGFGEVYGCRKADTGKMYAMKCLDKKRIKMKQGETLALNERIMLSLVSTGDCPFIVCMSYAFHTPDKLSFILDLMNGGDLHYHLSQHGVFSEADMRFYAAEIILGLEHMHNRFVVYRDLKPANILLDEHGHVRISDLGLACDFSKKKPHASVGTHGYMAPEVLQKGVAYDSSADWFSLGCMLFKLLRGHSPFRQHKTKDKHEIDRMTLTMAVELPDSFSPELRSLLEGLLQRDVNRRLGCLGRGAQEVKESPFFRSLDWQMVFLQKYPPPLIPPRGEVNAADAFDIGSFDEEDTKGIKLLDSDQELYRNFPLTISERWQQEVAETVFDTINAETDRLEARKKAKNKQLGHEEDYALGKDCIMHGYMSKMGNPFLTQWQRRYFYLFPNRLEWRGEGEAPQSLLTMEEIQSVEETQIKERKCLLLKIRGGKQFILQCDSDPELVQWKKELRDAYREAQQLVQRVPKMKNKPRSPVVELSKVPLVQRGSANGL

One may read the inhibition as the change of the read-out against control, counted positive when it falls. `CCN(CC)C(=O)c1sc(NC(=O)c2c(OC)cccc2OC)c(C#N)c1C`: the percent of DMSO control GFP in assay [1] is 101% (inactive). Further, the GFP response vs DMSO is 98.7% (inactive) in assay [2] and 88.2% (inactive) in [4]. Moreover, the percent response of DMSO control in assay [3] is 105% (inactive). In addition, in [5], the GFP response, % of DMSO is 94.7% (inactive). Moreover, the double positive events in assay [6] was found to be 66.7%. Moreover, in assay [6], the vesicle binding response is 229% (inactive). In addition, the inhibition is 1.59% (inactive) in [7], -5.78% (inactive) in [11] and 14% (inactive) in [15]. In addition, the superoxide response (% of plate) in assay [8] is 95.2% (inactive). In addition, the aptamer binding inhibition in assay [9] is 4% (inactive). The response in [10] is -1.95% (inactive); in [12], 12% (inactive). For the same compound, the binding (% of control) in assay [13] was 97.3% (inactive). Further, the efflux inhibition (fraction of control) in assay [14] was -0.025 (inactive). In assay [16], the differentiation response is 5.67% (inactive).

For `Cc1ccc2c(CC(=O)O)coc2c1`, the percent of DMSO control GFP in assay [1] was 104% (inactive). Besides, the GFP response vs DMSO in assay [2] was 94.1% (inactive); in assay [4], 73% (inactive). The percent response of DMSO control in [3] is 109% (inactive). Moreover, the GFP response, % of DMSO in assay [5] is 95.4% (inactive). Besides, in assay [6], the double positive events came out at 61.6%. The vesicle binding response in assay [6] is 132% (inactive). Moreover, the inhibition in assay [7] was -0.45% (inactive); in assay [11], 0.71% (inactive); in assay [15], 13% (inactive). Besides, the superoxide response (% of plate) in assay [8] is 107% (inactive). Besides, in assay [9], the aptamer binding inhibition was 13% (inactive). In addition, the values for the response in [10] and in assay [12] were -1.64% (inactive) and -0.96% (inactive), respectively. Also, in [13], the binding (% of control) is 95.5% (inactive). Moreover, the efflux inhibition (fraction of control) in assay [14] was 0.02 (inactive). For the same compound, the differentiation response in [16] is 0.24% (inactive).

Turning to `CCN(CCCCCN(C)C)Cc1cc2ccccc2o1`, in assay [1], the percent of DMSO control GFP was 101% (inactive). In addition, the GFP response vs DMSO is 101% (inactive) in [2] and 112% (inactive) in assay [4]. Also, in assay [3], the percent response of DMSO control was 94.8% (inactive). In assay [5], the GFP response, % of DMSO was 106% (inactive). The compound further gave a double positive events in [6] of 64.4%. Further, in assay [6], the vesicle binding response is 206% (inactive). For the same compound, the values for the inhibition in assay [7], in assay [11] and in assay [15] were -0.43% (inactive), -2.46% (inactive) and 10% (inactive), respectively. The superoxide response (% of plate) in [8] was 79.9% (inactive). Besides, in assay [9], the aptamer binding inhibition is -1% (inactive). The results for the response in assay [10] and in assay [12] were -3.86% (inactive) and 0.31% (inactive), respectively. The binding (% of control) in [13] was 102% (inactive). The efflux inhibition (fraction of control) in [14] was -0.06 (inactive). Moreover, the differentiation response in assay [16] is 5.6% (inactive).

Turning to `Cc1nc(NC(CC(C)C)C(=O)O)c2nc(C)oc2n1` (stereo not given), in assay [1], the percent of DMSO control GFP was 97.4% (inactive). The GFP response vs DMSO in assay [2] is 111% (inactive); in assay [4], 120% (inactive). Further, in assay [3], the percent response of DMSO control was 90.1% (inactive). Moreover, in [5], the GFP response, % of DMSO was 101% (inactive). In assay [6], this compound registered a double positive events of 57.6%. Further, in assay [6], the vesicle binding response was 121% (inactive). Besides, the figures for the inhibition in assay [7], in assay [11] and in assay [15] were -5.89% (inactive), 4.51% (inactive) and 6% (inactive), respectively. In addition, in assay [8], the superoxide response (% of plate) is 95.4% (inactive). For the same compound, in [9], the aptamer binding inhibition was 7% (inactive). Moreover, the values for the response in assay [10] and in assay [12] were 3.8% (inactive) and 3.4% (inactive), respectively. The binding (% of control) in assay [13] was 102% (inactive). Besides, the efflux inhibition (fraction of control) in [14] is -0.13 (inactive). For the same compound, in assay [16], the differentiation response is -28% (inactive).

For the compound `CC(C)=CCC/C(C)=C/CC/C(C)=C/CC/C(C)=C/CC1=C(C)C(=O)c2ccccc2C1=O`, in [1], the percent of DMSO control GFP was 98.2% (inactive). Besides, the figures for the GFP response vs DMSO in [2] and in [4] were 105% (inactive) and 121% (inactive), respectively. For the same compound, the percent response of DMSO control in [3] is 101% (inactive). In assay [5], the GFP response, % of DMSO was 116% (inactive). Further, in [6], the double positive events worked out at 58.9%. Moreover, the vesicle binding response in assay [6] was 205% (inactive). Further, the inhibition is -7.08% (inactive) in [7], -12.1% (inactive) in assay [11] and -4% (inactive) in assay [15]. Also, in assay [8], the superoxide response (% of plate) is 102% (inactive). For the same compound, the aptamer binding inhibition in assay [9] was 2% (inactive). In addition, the response in [10] was -16% (inactive); in assay [12] it was -1.04% (inactive). The binding (% of control) in assay [13] is 99.2% (inactive). Also, in assay [14], the efflux inhibition (fraction of control) is -0.09 (inactive). Further, in [16], the differentiation response was -6.96% (inactive).
